Measured values: PubChem BioAssay (Tox21)
Inconclusive results are not listed. A call without a number means that no potency is given here. Active and inactive are the calls of the source. Unless noted, calls follow the shape of the full dose curve.

Columns and labels:
[1] = Nuclear factor erythroid 2-related factor 2/antioxidant responsive element (Nrf2/ARE) small molecule agonists: qHTS cell viability counter screen in human keratinocytes (AID 1919968; active = well fitted curve in the direction sought with a large enough effect in the repeat runs; an effect the other way counts as inactive or inconclusive; also: nearly all actives have a fitted effect of over 55% in size)
Outline: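 Fluorescence read-out from CellTiter-Fluor after 1 h at 37 C. Wells held HaCaT-derived ARE-luciferase reporter cells (1,500/well) treated 23 h with DMSO-dissolved compounds. Run in the same wells as the luciferase agonist read.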

[2] = target: Gonadotropin-releasing hormone receptor (Homo sapiens) (UniProt P30968); experiment: Human gonadotropin-releasing hormone receptor (GnRHR) small molecule agonists, calcium flux assay in GnRHR-HEK293 cells (AID 1920063); also: nearly all actives have a fitted effect of over 35% in size
Outline: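 Calcium-dye fluorescence, Ex/Em=480/540, recorded every 1 sec over 3 min after compound addition to GnRHR-HEK293 cells. Cells had been seeded 18 hours earlier and dye-loaded for 1 hour at 37 C. Fifteen concentrations, triplicates.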

[3] = target: KiSS-1 receptor (Homo sapiens) (UniProt Q969F8); experiment: Human kisspeptin (KISS1R) small molecule agonists, calcium flux assay in KISS1R-HEK293 cells (AID 1920064; active = well fitted curve in the direction sought with a large enough effect in the repeat runs; an effect the other way counts as inactive or inconclusive)
Outline: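 Calcium flux read-out: kinetic fluorescence at Ex/Em=480/540, 1 s intervals over 3 min, after pin-tool compound addition to dye-loaded KISS1R-HEK293 cells. Fifteen concentrations, triplicates.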

[4] = G protein-coupled receptor (GPCR) small molecule agonists, calcium flux assay: HEK293 wild type cell line counter screen (AID 1920065)
Outline: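 Agonist mode; 18 h seeding at 37 C, 1 h dye load at 37 C; compounds pinned from DMSO, ATP as positive control; kinetic fluorescence 480/540 nm, 3 min, 1 s reads; 15 concentrations, triplicate.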

[5] = p53 small molecule agonists, cell-based qHTS assay with human liver microsomes (AID 1963577)
Outline: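 p53RE-bla reporter cells were pre-incubated 5 h at 37 C, then treated with compounds plus human liver microsomes (0.5 mg/mL final) and NADPH (0.5 mg/mL final) for 16 h at 37 C. Beta-lactamase activity was read by LiveBLAzer fluorescence after 2 h at room temperature.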

[6] = p53 small molecule agonists, cell-based qHTS assay with rat liver microsomes (AID 1963578)
Outline: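 p53RE-bla cells were exposed to compounds together with rat liver microsomes (0.5 mg/mL final) and NADPH (0.5 mg/mL final) for 16 h at 37 C, then read by LiveBLAzer beta-lactamase fluorescence after 2 h at room temperature.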

[7] = p53 small molecule agonists, cell-based qHTS assay with human liver microsomes: qHTS cell viability counter screen (AID 1963579); also: nearly all actives have a fitted effect of over 45% in size
Outline: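 p53RE-bla cells (4,000/well) were pre-incubated 5 h at 37 C, then given compounds in DMSO plus human liver microsomes (0.5 mg/mL final) and NADPH (0.5 mg/mL final) for 16 h at 37 C. Viability was read by CellTiter-Glo luminescence.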

[8] = p53 small molecule agonists, cell-based qHTS assay with rat liver microsomes: qHTS cell viability counter screen (AID 1963580); also: nearly all actives have a fitted effect of over 45% in size
Outline: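 Luminescent ATP readout (CellTiter-Glo, 30 min at room temperature) reports viability of p53RE-bla HCT-116 cells after 16 h at 37 C with test compounds under metabolic activation by rat liver microsomes and NADPH at 0.5 mg/mL final each.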

[9] = p53 small molecule agonists, cell-based qHTS assay: qHTS cell viability counter screen (AID 1963581); also: nearly all actives have a fitted effect of over 45% in size
Outline: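 Cytotoxicity read-out: ATP-based luminescence (CellTiter-Glo, 30 min RT) measured in the same wells as the p53 reporter assay, HCT-116 p53RE-bla cells, 16 h compound exposure at 37 C.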

[10] = p53 small molecule agonists, cell-based qHTS assay (AID 1963582; active = well fitted activation curve with a large enough effect in the signal ratio in the repeat runs, not every such curve was filed as active; the % refers to the signal ratio)
Outline: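 Fluorescence intensity read-out of a beta-lactamase reporter under a p53 response element. Cells were exposed to DMSO-dissolved compounds for 16 h at 37 C, then developed with FRET substrate for 2 h at RT.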

[11] = target: 5-hydroxytryptamine receptor 2A (Homo sapiens) (UniProt P28223); experiment: 5-hydroxytryptamine receptor 2A (HTR2A) small molecule antagonists, cell-based qHTS assay (AID 1963586); also: nearly all actives have a fitted effect of over 45% in size
Outline: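 CHO cells stably expressing human HTR2A were plated for 18 h at 37 C, then loaded with calcium dye for 1 h. Compounds were preincubated 5 min at room temperature before DOI (4 nM solution) was added. Kinetic fluorescence was read for 3 min.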

[12] = target: Muscarinic acetylcholine receptor M1 (Homo sapiens) (UniProt P11229); experiment: Cholinergic receptor muscarinic 1 (CHRM1) small molecule antagonists, cell-based qHTS assay (AID 1963588); also: nearly all actives have a fitted effect of over 40% in size; also: potency is read from the fitted curve at half-maximal effect
Outline: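 Compounds were tested at 15 concentrations in three independent runs. Dye-loaded CHRM1-CHO cells were exposed 5 min at room temperature before stimulation by acetylcholine added at 50nM. Intracellular calcium was read kinetically on FDSS for 3 min.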

[13] = target: Muscarinic acetylcholine receptor M1 (Homo sapiens) (UniProt P11229); experiment: Cholinergic receptor muscarinic 1 (CHRM1) small molecule agonists, cell-based qHTS assay (AID 1963589); also: nearly all actives have a fitted effect of over 35% in size
Outline: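 Calcium flux read-out: kinetic fluorescence at 1 sec intervals after pin-tool compound addition to dye-loaded CHRM1-CHO cells (human M1). Agonist mode; 15 concentrations tested in triplicate independent runs.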

[14] = cAMP Responsive Elements (CRE) small molecule agonists, cell-based qHTS assay (AID 1963590)
Outline: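 Beta-lactamase reporter readout: LiveBLAzer B/G FRET substrate, 2 h at room temperature, added after 3 h compound treatment of CRE-bla HEK 293T cells at 37 C/5% CO2.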

[15] = cAMP Responsive Elements (CRE) small molecule antagonists, cell-based qHTS assay (AID 1963591; active = well fitted inhibition curve with a large enough effect in the signal ratio in the repeat runs, not every such curve was filed as active; the % refers to the signal ratio)
Outline: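 HEK293T CRE-bla; 18 h preincubation; compound pin-transfer; NKH477 0.25 uM final, 3 h, 37 C; LiveBLAzer FRET substrate 2 h RT.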

[16] = target: D(2) dopamine receptor (Homo sapiens) (UniProt P14416); experiment: Dopamine D2 receptor (DRD2) small molecule agonists, cell-based qHTS assay (AID 1963594); also: nearly all actives have a fitted effect of over 35% in size
Outline: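 HEK293 cells stably expressing DRD2 were cultured 24 h at 37 C, then given Ro20-1724 (0.1 mM final) and compounds for 10 min at room temperature. NKH477 (200nM) was then added for 30 min. cAMP was read by HTRF.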

[17] = target: D(2) dopamine receptor (Homo sapiens) (UniProt P14416); experiment: Dopamine D2 receptor (DRD2) small molecule antagonists, cell-based qHTS assay (AID 1963595; active = well fitted inhibition curve with a large enough effect in the signal ratio in the repeat runs, with a control signal flat; the % refers to the signal ratio)
Outline: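 Antagonist mode in DRD2-HEK293 cells: after compound addition with 0.1 mM Ro20-1724, cells received quinpirole (12 nM) and NKH477 (200 nM) for 30 min at room temperature; HTRF cAMP read after 1 h detection.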

[18] = target: Beta-2 adrenergic receptor (Homo sapiens) (UniProt P07550); experiment: Adrenergic beta2 receptor (ADRB2) small molecule antagonists, cell-based qHTS assay (AID 1963592); also: series mostly up to about 92 µM; nearly all actives have a fitted effect of over 50% in size
Outline: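 Assay format: CHO-ADRB2 cells, 18-20hr seeding at 37C/5% CO2, then compound plus 1nM isoproterenol agonist mix for 0.5hr RT. Homogeneous time-resolved fluorescence cAMP detection after 1hr, expressed as 665/615 nm ratio.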

[19] = target: Beta-2 adrenergic receptor (Homo sapiens) (UniProt P07550); experiment: Adrenergic beta2 receptor (ADRB2) small molecule agonists, cell-based qHTS assay (AID 1963593);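 also: CHO cells stably overexpressing human ADRB2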
Outline: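 CHO cells stably over-expressing ADRB2 were plated overnight at 37C, then dosed with compounds plus a stimulation mix containing 100uM IBMX and 25uM Ro-20-1724 for 0.5hr at room temperature. cAMP was measured by HTRF competition, 1hr.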

[20] = target: 5-hydroxytryptamine receptor 2A (Homo sapiens) (UniProt P28223); experiment: 5-hydroxytryptamine receptor 2A (HTR2A) small molecule agonists, cell-based qHTS assay (AID 1963587); also: nearly all actives have a fitted effect of over 30% in size
Outline: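 HTR2A-CHO cells, plated 18 h at 37 C/5% CO2, dye-loaded 1 h at 37 C; compounds in DMSO added by pin tool (agonist mode). Intracellular calcium flux read as kinetic fluorescence on FDSS over 2 min at 1 s intervals.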

Sequence of Beta-2 adrenergic receptor (Homo sapiens) (P07550 whole entry, looked up): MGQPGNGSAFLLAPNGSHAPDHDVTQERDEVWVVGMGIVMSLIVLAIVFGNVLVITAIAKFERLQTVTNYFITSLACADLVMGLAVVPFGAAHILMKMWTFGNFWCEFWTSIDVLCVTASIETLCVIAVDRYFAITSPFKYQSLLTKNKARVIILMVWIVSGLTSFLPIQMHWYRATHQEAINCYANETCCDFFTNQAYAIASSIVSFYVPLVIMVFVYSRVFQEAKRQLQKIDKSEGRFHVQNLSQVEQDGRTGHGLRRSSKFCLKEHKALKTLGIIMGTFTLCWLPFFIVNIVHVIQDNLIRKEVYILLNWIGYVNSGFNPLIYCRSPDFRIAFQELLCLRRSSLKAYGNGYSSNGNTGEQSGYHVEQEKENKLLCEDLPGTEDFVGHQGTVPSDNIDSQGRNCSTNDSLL
Sequence of D(2) dopamine receptor (Homo sapiens) (P14416 whole entry, looked up): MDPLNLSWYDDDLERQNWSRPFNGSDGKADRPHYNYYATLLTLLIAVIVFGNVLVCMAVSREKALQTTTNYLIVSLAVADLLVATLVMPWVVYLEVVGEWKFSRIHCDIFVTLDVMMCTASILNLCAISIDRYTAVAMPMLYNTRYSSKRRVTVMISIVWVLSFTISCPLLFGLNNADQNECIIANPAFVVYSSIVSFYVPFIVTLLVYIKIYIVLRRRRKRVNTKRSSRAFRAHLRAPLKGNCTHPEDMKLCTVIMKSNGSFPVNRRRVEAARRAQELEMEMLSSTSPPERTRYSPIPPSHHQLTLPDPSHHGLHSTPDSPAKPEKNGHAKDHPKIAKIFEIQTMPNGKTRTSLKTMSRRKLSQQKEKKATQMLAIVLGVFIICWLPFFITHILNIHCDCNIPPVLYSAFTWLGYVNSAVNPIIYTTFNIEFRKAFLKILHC
Sequence of Gonadotropin-releasing hormone receptor (Homo sapiens) (P30968 whole entry, looked up): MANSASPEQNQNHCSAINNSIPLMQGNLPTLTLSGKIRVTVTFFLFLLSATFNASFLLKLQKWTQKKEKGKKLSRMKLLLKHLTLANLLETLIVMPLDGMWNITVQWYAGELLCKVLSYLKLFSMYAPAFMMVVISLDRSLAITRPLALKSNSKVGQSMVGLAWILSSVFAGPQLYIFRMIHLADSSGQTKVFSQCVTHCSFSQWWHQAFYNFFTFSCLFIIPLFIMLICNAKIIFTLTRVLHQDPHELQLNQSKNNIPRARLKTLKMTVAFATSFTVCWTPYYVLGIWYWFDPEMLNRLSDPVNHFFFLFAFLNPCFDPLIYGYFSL
Sequence of 5-hydroxytryptamine receptor 2A (Homo sapiens) (P28223 whole entry, looked up): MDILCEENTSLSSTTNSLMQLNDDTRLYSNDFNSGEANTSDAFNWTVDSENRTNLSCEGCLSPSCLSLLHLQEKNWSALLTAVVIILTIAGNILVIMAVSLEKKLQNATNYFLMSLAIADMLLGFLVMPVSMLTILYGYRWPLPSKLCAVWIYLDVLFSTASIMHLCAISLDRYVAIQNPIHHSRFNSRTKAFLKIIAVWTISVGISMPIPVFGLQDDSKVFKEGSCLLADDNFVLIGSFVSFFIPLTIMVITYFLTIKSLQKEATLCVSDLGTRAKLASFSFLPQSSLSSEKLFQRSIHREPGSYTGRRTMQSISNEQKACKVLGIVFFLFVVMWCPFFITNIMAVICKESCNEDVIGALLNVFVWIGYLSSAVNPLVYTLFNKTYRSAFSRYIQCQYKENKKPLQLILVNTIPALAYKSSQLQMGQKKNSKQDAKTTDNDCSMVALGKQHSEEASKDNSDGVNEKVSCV
Sequence of Muscarinic acetylcholine receptor M1 (Homo sapiens) (P11229 whole entry, looked up): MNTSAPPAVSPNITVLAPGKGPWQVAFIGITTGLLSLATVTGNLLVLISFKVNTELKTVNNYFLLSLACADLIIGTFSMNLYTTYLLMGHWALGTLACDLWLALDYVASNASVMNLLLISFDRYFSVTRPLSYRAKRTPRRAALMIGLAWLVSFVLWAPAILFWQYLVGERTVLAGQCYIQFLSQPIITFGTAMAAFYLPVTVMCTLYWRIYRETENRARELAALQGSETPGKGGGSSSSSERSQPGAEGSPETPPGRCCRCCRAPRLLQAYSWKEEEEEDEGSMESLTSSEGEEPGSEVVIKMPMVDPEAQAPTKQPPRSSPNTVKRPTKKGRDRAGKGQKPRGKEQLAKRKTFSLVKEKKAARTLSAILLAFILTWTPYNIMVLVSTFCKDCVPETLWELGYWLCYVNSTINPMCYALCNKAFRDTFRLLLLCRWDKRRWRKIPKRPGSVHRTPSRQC
Sequence of KiSS-1 receptor (Homo sapiens) (Q969F8 whole entry, looked up): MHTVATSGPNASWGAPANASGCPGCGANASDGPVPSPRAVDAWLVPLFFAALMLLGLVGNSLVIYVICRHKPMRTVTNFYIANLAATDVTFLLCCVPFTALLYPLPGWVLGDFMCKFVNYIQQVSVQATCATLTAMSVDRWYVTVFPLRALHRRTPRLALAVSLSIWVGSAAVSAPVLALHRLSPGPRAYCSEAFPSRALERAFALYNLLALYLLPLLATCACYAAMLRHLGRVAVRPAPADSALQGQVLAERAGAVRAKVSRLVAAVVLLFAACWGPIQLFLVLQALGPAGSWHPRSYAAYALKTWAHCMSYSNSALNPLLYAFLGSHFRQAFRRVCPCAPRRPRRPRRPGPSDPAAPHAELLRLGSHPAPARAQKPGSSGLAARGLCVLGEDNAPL

Structure (SMILES)	Potency [1]	Potency [2]	Potency [3]	Potency [4]	Potency [5]	Potency [6]	Potency [7]	Potency [8]	Potency [9]	Potency [10]	Potency [11]	Potency [12]	Potency [13]	Potency [14]	Potency [15]	Potency [16]	Potency [17]	Potency [18]	Potency [19]	Potency [20]
CCc1c(C)cc(N)c(CC)c1N	inactive	inactive	inactive	inactive	inactive	inactive	inactive	inactive	inactive	inactive	inactive	inactive	inactive	inactive	inactive	inactive	inactive	–	–	–
C/C=C1\[C@H]2C=C(C)C[C@]1(N)c1ccc(=O)[nH]c1C2	inactive	inactive	inactive	inactive	inactive	inactive	inactive	inactive	inactive	inactive	–	–	–	inactive	inactive	inactive	inactive	inactive	inactive	–
Nc1cccc([N+](=O)[O-])c1	inactive	inactive	inactive	inactive	inactive	inactive	inactive	inactive	inactive	inactive	inactive	130 nM (active)	–	inactive	inactive	inactive	–	inactive	inactive	inactive
CCCOC(=O)c1c(Cl)c(Cl)c(Cl)c(Cl)c1C(=O)OCCC	inactive	inactive	inactive	inactive	inactive	inactive	inactive	inactive	inactive	–	inactive	inactive	inactive	inactive	inactive	inactive	inactive	–	inactive	inactive
CCCCCC	inactive	inactive	inactive	inactive	inactive	inactive	inactive	inactive	inactive	inactive	inactive	inactive	–	inactive	inactive	inactive	inactive	inactive	inactive	inactive
C=C(C)C(=O)OCCOCCOCCOCCOC(=O)C(=C)C	inactive	inactive	inactive	inactive	inactive	inactive	inactive	inactive	inactive	inactive	inactive	inactive	inactive	–	–	inactive	inactive	inactive	–	inactive
CC(Oc1c(Cl)cccc1Cl)C1=NCCN1 (stereo not drawn)	inactive	inactive	inactive	inactive	inactive	inactive	inactive	inactive	inactive	inactive	inactive	inactive	inactive	inactive	inactive	inactive	inactive	inactive	–	–
